Measurements reported in PubChem BioAssay (NCI).
About 79,000 compounds went through this panel and 15% of them were active in at least one assay; those are over-represented in the sample as a whole. Active and inactive are the calls of the source. Cut-off read from the data, not from the text of the source: active = growth inhibition above about 70%; inactive = the rest.

Test: NCI Yeast Anticancer Drug Screen. Data for the mec2-1 strain (AID 157)
Conditions: S. cerevisiae mec2-1 strain, stronger effect = higher value
Protocol: Growth inhibition of yeast strains with defined genetic alterations is measured as a screen for potential anti-cancer activity. Selected strains with alterations in DNA damage repair or cell cycle control were exposed to compounds and growth inhibition was measured relative to vehicle treated controls. The strain used in this assay is mec2-1

[1] = at 5.0 µM (retest, dose inferred, filed as 0.5)
[2] = at 50.0 µM (retest, dose inferred, filed as 5.0)

Measured: growth inhibition

O=[N+]([O-])c1cc(Cl)cnc1Br
inactive: at 1.2 µM 6% | at 3.7 µM 43% | [1] 22% | at 11.0 µM 69%
active: at 33.0 µM 85% | [2] 70% | at 50.0 µM 76.7% | at 100.0 µM 88%

CCCCOP(=O)(CCCP(=O)(OCCCC)OCCCC)OCCCC
inactive: at 1.2 µM -6% | at 3.7 µM -3% | [1] -7% | at 11.0 µM 2% | at 33.0 µM 7% | [2] 48% | at 50.0 µM 49.5%
active: at 100.0 µM 95%

CCCC(O)C1CC(C(C)C)CCC1C (stereo not given)
inactive: at 1.2 µM 0% | at 3.7 µM 3% | [1] 0% | at 11.0 µM 5% | at 33.0 µM 9% | [2] 52%
active: at 50.0 µM 75.5% | at 100.0 µM 96%

O=c1ccc2ccccc2c2ccccc12
active: at 11.0 µM 82% | at 33.0 µM 99% | [2] 99% | at 50.0 µM 93.9% | at 100.0 µM 100%
inactive: at 1.2 µM -3% | at 3.7 µM 22% | [1] 1%

O=C1c2ccccc2C(=O)c2cc(CCl)ccc21
inactive: at 1.2 µM 2% | at 3.7 µM 7% | [1] 12% | at 11.0 µM 17% | at 33.0 µM 20% | [2] 38% | at 50.0 µM 24.4% | at 100.0 µM 16%
